Nrf2 ARE act: qHTS of Nrf2 Activators; AREc32 ARE-luciferase reporter (MCF7-derived line), luminescence, 24 h; Potency, µM (titrated, usually from 46.1 µM), hits mostly activators; 0.31% of 410,000 active; also: nearly all actives have a fitted effect of over 65% in size
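Each well held 1000 AREc32 cells, which were incubated with compound for 24 hr at 37 deg C after overnight attachment, and ARE reporter activity was quantified by firefly luciferase luminescence.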
A549 tox: Nrf2 qHTS screen for inhibitors: counterscreen for cytotoxicity; A549 ARE-Fluc cells, CellTiter-Fluor viability, 18-24 h; Potency, µM (titrated, usually from 46 µM), actives largely listed as inhibitors; 0.16% of 390,000 active; AID 504648, 2011
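Cytotoxicity counterscreen: CellTiter-Fluor fluorescence was measured in A549 ARE_Fluc cells after 18-24 h of compound exposure in a concentration series. The subsequent BugLite luminescent read reports ARE-luciferase activity.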
Rango release inh: qHTS Assay for Inhibitors of RanGTP induced Rango (Ran-regulated importin-beta cargo) - Importin beta complex dissociation. Snurportin-1 (Homo sapiens) + GTP-binding nuclear protein Ran (Homo sapiens) + Importin …. Biochemical FRET Rango-importin beta, RanGTP-induced dissociation. Potency, µM (series often up to 46.1 µM). 0.071% of 340,000 active. AID 540253, 2011; calls by dose curve; also: nearly all actives have a fitted effect of over 45% in size
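FRET read at 45 min, room temperature: inhibitors block the CFP/YFP signal rise when RanGTP (0.6 uM Ran, 2 mM GTP, 0.2 uM RCC1) frees Rango (0.1 uM) from importin beta (0.25 uM). Pre-read after 5 min compound exposure flags interference.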
Nrf2 inh: Nrf2 qHTS screen for inhibitors. A549 ARE-Fluc reporter, luciferase luminescence, 18-24 h. Potency, µM (series often up to 46 µM), most hits filed as inhibitors. 2.1% of 360,000 active. AID 504444, 2011; also: nearly all actives have a fitted effect of over 60% in size
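Nrf2 function is reported as luminescence of an ARE-controlled luciferase in A549 cells. Compounds were tested at several concentrations, and a CellTiter-Fluor read on the same wells flagged cytotoxicity.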
Rango-impB inh: qHTS Assay for Inhibitors of Rango (Ran-regulated importin-beta cargo) - Importin beta complex formation | Rango CFP/YFP FRET sensor + importin beta, 45 min | 0.031% of 340,000 active | Importin subunit beta-1 (Homo sapiens), Q14974 | Potency, µM (series often up to 92.2 µM) | AID 540263, 2011; calls by dose curve; also: nearly all actives have a fitted effect of over 15% in size
Target sequence (Q14974 whole entry, looked up): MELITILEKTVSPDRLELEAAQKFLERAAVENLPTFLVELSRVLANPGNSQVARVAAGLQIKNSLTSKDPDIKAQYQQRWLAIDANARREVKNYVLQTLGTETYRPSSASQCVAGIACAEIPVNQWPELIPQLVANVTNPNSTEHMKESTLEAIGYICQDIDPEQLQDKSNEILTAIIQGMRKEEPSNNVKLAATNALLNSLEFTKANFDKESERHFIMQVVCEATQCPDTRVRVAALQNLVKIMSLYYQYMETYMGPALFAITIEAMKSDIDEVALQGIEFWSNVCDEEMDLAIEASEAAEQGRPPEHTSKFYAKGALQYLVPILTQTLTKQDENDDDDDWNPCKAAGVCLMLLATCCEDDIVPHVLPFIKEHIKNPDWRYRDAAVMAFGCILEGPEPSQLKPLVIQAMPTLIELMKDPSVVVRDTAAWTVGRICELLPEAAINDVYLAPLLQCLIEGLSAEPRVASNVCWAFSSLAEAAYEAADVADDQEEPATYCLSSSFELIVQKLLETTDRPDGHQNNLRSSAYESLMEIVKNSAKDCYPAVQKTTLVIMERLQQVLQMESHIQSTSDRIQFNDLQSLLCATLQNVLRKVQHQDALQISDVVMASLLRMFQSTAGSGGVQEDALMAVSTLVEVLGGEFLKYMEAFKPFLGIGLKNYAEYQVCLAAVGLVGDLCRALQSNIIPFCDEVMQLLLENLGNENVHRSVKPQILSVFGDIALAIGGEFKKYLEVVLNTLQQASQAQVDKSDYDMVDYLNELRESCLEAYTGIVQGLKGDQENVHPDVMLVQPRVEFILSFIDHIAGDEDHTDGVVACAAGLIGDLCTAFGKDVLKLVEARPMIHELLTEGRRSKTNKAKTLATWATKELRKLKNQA
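FRET biosensor (snurportin 1 IBB flanked by EYFP and cerulean), 50 nM, with compound 5 min, then 0.125 microM importin beta in PBS, 1 mM DTT, 0.02% Tween-20, 0.1% BSA. CFP/YFP ratio read after 45 min at room temperature; pre-read flags interference.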
A number is an active result; i = inactive; ? = inconclusive; nt = not tested or not shown. Most compounds without a hit are left out; they make up all but 2.3% or so of the library. Unless noted, calls follow the shape of the dose curve; as a rule, active = well fitted curve in the direction sought with a large enough effect; inconclusive = small, poorly fitted or top-dose-only effect, or another doubt; inactive = no such curve, though single readings can be large; an effect the other way counts as inactive or inconclusive.

SMILES	Nrf2 ARE act	A549 tox	Rango release inh	Nrf2 inh	Rango-impB inh
CCCc1cc(C(=O)Nc2ccc(C(=O)c3ccc(F)cc3)cc2)n(C)n1	i	i	i	?	i
c1ccc2c(c1)Nc1cc3ccccc3cc1S2	i	i	i	?	i
CN1CCN(C(CNC(=O)c2ccccc2)c2ccc3c(c2)OCO3)CC1 (centres undefined)	i	i	nt	nt	nt
COc1ccc(CCNC(=O)c2ccc(CS(=O)(=O)c3ccc(Cl)cc3)o2)cc1OC	i	i	i	?	i
Cc1ccc(Nc2nc(N)nc(COC(=O)c3ccc(Br)o3)n2)cc1	i	i	i	?	i
CN(C)CCNC(=O)CN1C(=O)COc2ccc(S(=O)(=O)N3CCCC3)cc21	i	i	nt	i	nt
O=S(=O)(c1ccccc1F)N1CCN(CCc2ccccc2)CC1	i	i	i	18µM	i
COc1ccc(OC)c(NC(=O)c2ccc(CSc3nnc(C)s3)cc2)c1	i	i	i	26µM	i
C=CCn1c(SCCOc2ccc(OC)cc2)nnc1C(C)NC(=O)Cc1ccc(OC)cc1 (centres undefined)	i	i	i	23.1µM	i
COc1ccc(COc2ccsc2C(=O)Nc2ccc(Cl)cc2)cc1	8.9µM	?	i	?	i
Cn1nc(-c2ccncc2)nc2c(=O)n(C)c(=O)nc1-2	nt	2.9µM	nt	2.3µM	nt
CCCCCn1c(CN(C)Cc2ccccc2)nc2c1c(=O)n(C)c(=O)n2C	i	i	i	18.4µM	i
O=c1[nH]nc(CNc2cccc(C(F)(F)F)c2)c2ccccc12	i	i	i	13µM	i
CCn1c(=NC(=O)CS(=O)(=O)c2ccc(C)cc2)sc2cccc(OC)c21	i	i	i	23µM	i
Cn1c(=O)n(C)c2cc(NC(=O)COc3ccc(Cl)cc3)ccc21	i	i	i	16µM	i
COc1ccc(-n2nc(C(=O)O)c3csc(N)c3c2=O)cc1	nt	i	nt	i	nt
Cc1nc(-c2cccc(NC(=O)c3ccc(-n4cccn4)cc3)c2)cs1	i	i	i	15µM	i
Cc1ccc2nc(SC(C)C(=O)Nc3cccc([N+](=O)[O-])c3)[nH]c2c1 (centres undefined)	i	i	i	20.6µM	i
O=[N+]([O-])c1ccc(S(=O)(=O)CC(CN2CCCCC2)N2CCCCC2)cc1 (centres undefined)	i	i	i	?	i
CCCCN=c1scc(-c2ccc3c(c2)NC(=O)CO3)n1N=C1CCCC1	i	i	i	nt	?
COc1cc(OC)cc(C(=O)Nc2nc(-c3ccccc3)c(-c3ccccc3)o2)c1	i	?	i	18.4µM	i
CCOC(=O)c1c(NC(=O)c2c(Br)cnn2C)c(C#N)nn1-c1ccccc1	i	i	i	18µM	i
CC(=O)N1CCN(C(=O)CCc2nc3ccccc3c(=O)[nH]2)CC1	i	i	i	nt	i
CC(=O)N1CCc2c(sc3c2c(=O)n(Cc2ccccc2)c(=O)n3Cc2ccccc2F)C1	i	i	nt	16µM	nt
CCN(CC)C(=O)c1ccc2c(c1)N(Cc1ccc(C(F)(F)F)cc1)C(=O)c1ccccc1S2	i	i	nt	12µM	nt
SMILES	Nrf2 ARE act	A549 tox	Rango release inh	Nrf2 inh	Rango-impB inh
Cc1ccc(-c2nc3ccccc3n3nnnc23)cc1	i	i	i	?	i
COc1ccccc1OCC(=O)Nc1ccc(CSc2ccccc2)cc1C	i	i	i	10.3µM	i
Cc1ccc(N2CC(C(=O)Nc3nccs3)CC2=O)cc1Cl (centres undefined)	i	16.4µM	i	?	i
CCOC(=O)/C(C#N)=N/Nc1c(C)n(C)n(-c2ccccc2)c1=O	i	i	i	?	i
CCOC(=O)c1ccccc1NC(=O)N1CCC(CN2CCCCC2)CC1	i	i	nt	?	nt
O=C(Nc1ccc2oc(-c3ccncc3)nc2c1)c1ccc2c(c1)OCCO2	i	i	i	?	i
CC(C)C(C(=O)OCC(=O)c1ccccc1)N1C(=O)C2C3C=CC(C3)C2C1=O (centres undefined)	i	i	i	i	i
CC(C)c1nn2c(=O)cc(COC(=O)c3ccc(NC(=O)C4CCCCC4)cc3)nc2s1	i	i	nt	nt	nt
CCOC(=O)N1CCC(NC(=O)c2ccc3c(c2)N=C(CC)c2cc(C)ccc2S3)CC1	i	i	i	23µM	i
C/C(=N\NC(=O)Cn1c(C)nc2ccccc21)c1cccs1	i	i	i	16µM	i
CCCCOc1cccc(C(=O)N(Cc2sccc2C)C2CCS(=O)(=O)C2)c1 (centres undefined)	i	i	nt	?	nt
Cc1nnc(N/N=C/c2cc([N+](=O)[O-])c(N3CCC(C)CC3)cc2N2CCC(C)CC2)n1N	i	?	i	18.4µM	?
O=C(Nc1scc(-c2ccc(Br)cc2)c1C(=O)O)c1ccccc1F	i	i	i	10µM	i
CN(C)c1ccc(/C=C/c2c([N+](=O)[O-])c(=O)n(C)c(=O)n2C)cc1	i	?	i	i	i
COc1ccc(NC(=O)c2cc3c(-c4ccc(OC)c(OC)c4)nn(C)c3s2)cc1OC	i	i	i	12µM	i
CCn1c(C(=O)Nc2ccccc2C(=O)OC)cc2sc(Cl)cc21	i	i	nt	i	nt
COc1cccc2cc(-c3nc4sc5c(c4c(=O)[nH]3)CCC(C(C)(C)C)C5)c(=O)oc12 (centres undefined)	i	i	nt	?	nt
Cc1ccc(C(=O)c2ccc(O)cc2)cc1C	i	i	i	i	i
COC(=O)Cn1c(CN2CCN(c3ccc(F)cc3)CC2)nc2c1c(=O)n(C)c(=O)n2C	i	i	i	18.4µM	i
CN(Cc1nccn1C)C(=O)c1cc(COc2ccc3ncccc3c2)on1	i	i	i	20.6µM	i
COc1ccc(N(C(=O)CCl)C(C(=O)NC2CCCCC2)c2cccnc2)cc1 (centres undefined)	?	i	i	i	i
CSc1ccc(CN2CCN(Cc3ccc([N+](=O)[O-])cc3)CC2)cc1	i	i	i	8.2µM	i
O=C(CCCCn1c(=O)c2ccccc2n(CC(=O)Nc2ccc(F)cc2F)c1=O)NCCc1ccccc1	i	i	nt	i	nt
COc1ccccc1NC(=O)C(C)OC(=O)c1cc2ccccc2[nH]1 (centres undefined)	i	i	i	20.6µM	i
CCCCCC1CC1C(=O)N/N=C/c1ccc(N(C)C)cc1 (centres undefined)	i	i	8.2µM	i	?

Bioassay records: PubChem, National Center for Advancing Translational Sciences (NCATS)
